Shown are actives, neighbours in structure and some others; about 1.1% of the full set was active somewhere.
VLA-4 inh – inhibition in a human VLA-4 binding assay. P13612. hit rate 0.2% among 330,000. VLA-4 expressing cells, ligand binding flow cytometry. AID 2557. inhibition, % (about 7 µM as worked out from the volumes in the protocol); in the data active = inhibition above about 50%
AGP1 TOR yeast – yeast TOR pathway AGP1-GFP modulation. S. cerevisiae AGP1-GFP multiplex flow cytometry, 3 h; GFP as percent of DMSO wells. GFP response vs DMSO, % at 10 µM. hit rate 0.02% among 320,000. AID 2066;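 active = GFP response relative to DMSO above a set limit, near screen average plus 3 SD, cut at about 150% in these data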;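 note: median GFP channel fluorescence of the gated AGP1 strain per well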
RPL19A TOR yeast – modulators of TOR pathway RPL19A-GFP in S. cerevisiae; S. cerevisiae RPL19A-GFP strain, flow cytometry, 3 h; hits give low values; percent response vs DMSO, % at 10 µM; hit rate 0.3% among 330,000; AID 2025;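 active = percent response vs DMSO below 50%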;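 note: median channel GFP fluorescence of the barcoded RPL19A-GFP strain; lower means less RPL19A-GFP as with rapamycin TOR inhibition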
CIT2 TOR yeast – alters CIT2-GFP fluorescence in TOR pathway yeast screen; GFP response vs DMSO, % at 10 µM; S. cerevisiae CIT2-GFP strain, flow cytometry, 3 h; 100 means same as DMSO wells; AID 2029; hit rate 0.065% among 320,000;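 active = GFP response relative to DMSO above a set limit, near the screen mean plus 3 SD, cut at about 150% in these data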;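 note: ratio of well median GFP fluorescence to mean of DMSO wells on the plate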
MEP2 TOR yeast – yeast TOR pathway MEP2-GFP modulation; S. cerevisiae MEP2-GFP strain, flow cytometry GFP, 3 h; 100% = DMSO control level; GFP response vs DMSO, % at 10 µM; hit rate 0.51% among 330,000; AID 2016;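 active = GFP response versus DMSO above a set limit, roughly screen mean plus 3 SD, cut at about 180% in these data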;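 note: median GFP fluorescence of the barcode-gated MEP2-GFP cells per well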
LAP4-GFP MLPCN – alters LAP4-GFP fluorescence in TOR pathway yeast screen. GFP response vs DMSO, % at 10 µM. hit rate 0.34% among 320,000. S. cerevisiae LAP4-GFP multiplex, flow cytometry GFP, 3 h; median GFP as percent of DMSO wells. AID 2023;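 active = GFP response vs DMSO above a set limit, about the screen mean plus 3 SD, cut at about 150% in these data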
LAP4 cherry2 – reconfirmed LAP4-GFP TOR pathway modulator in yeast | shares compounds with LAP4-GFP MLPCN | S. cerevisiae LAP4-GFP strain, flow cytometry GFP, 3 h | GFP response vs DMSO, % at 10 µM | hit rate 20% among 590;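 active = GFP signal as percent of the solvent control above about 150%, meaning raised reporter expression, limit read from the data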
MEP2 cherry2 – yeast MEP2-GFP modulation, second cherry pick | shares compounds with LAP4-GFP MLPCN | GFP response vs DMSO, % at 10 µM | S. cerevisiae MEP2-GFP strain, flow cytometry GFP, 3 h | hit rate 10% among 590 | AID 2622;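 active = GFP signal above 150% of the solvent control wells, that is a rise of more than half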;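 note: median channel GFP fluorescence of all gated yeast cells per well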
RPL19A GFP CP2 – second confirmation of modulators of TOR reporter RPL19A-GFP in yeast; hit rate 3% among 590; GFP response vs DMSO, % at 10 µM; shares compounds with LAP4-GFP MLPCN; S. cerevisiae RPL19A-GFP strain, flow cytometry GFP, 3 h; hits give low values; 100% means same as DMSO wells;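 active = under 65% GFP response relative to DMSO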;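 note: median GFP channel fluorescence per well over the all cells gate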
CIT2-GFP pick2 – reconfirmed modulator of CIT2-GFP TOR reporter in yeast; shares compounds with LAP4-GFP MLPCN; S. cerevisiae CIT2-GFP strain, flow cytometry GFP, 3 h; DMSO control wells read 100%; GFP response vs DMSO, % at 10 µM; hit rate 8% among 590;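 active = GFP response vs DMSO above about 150%, limit read from the data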;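 note: median green fluorescence per well over all gated yeast cells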
AGP1-GFP pick2 – second confirmation of modulators of TOR reporter AGP1-GFP in yeast. shares compounds with LAP4-GFP MLPCN. S. cerevisiae AGP1-GFP strain, flow cytometry GFP, 3 h. percent response vs DMSO, % at 10 µM. 590 tested, under 10 active. AID 2643;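 active = over 150 percent of DMSO response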;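 note: median GFP channel fluorescence over all cells without mother daughter split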
s288c autofluor – compound is autofluorescent in yeast s288c cells; S. cerevisiae s288c, 520 nm autofluorescence, flow cytometry, 3 h; hits give high values; zero means same as solvent-only cells; 610 tested, under 10 active; fluorescence change (kMESF span) at 33 µM; AID 2757; shares compounds with LAP4-GFP MLPCN;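 active = fluorescence span over the dose series, or activity score, above about 33, limit read from the data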
Hits are given with their value; – = inactive; ? = inconclusive; · = no result shown; + = active, no number.

SMILES	VLA-4 inh	AGP1 TOR yeast	RPL19A TOR yeast	CIT2 TOR yeast	MEP2 TOR yeast	LAP4-GFP MLPCN	LAP4 cherry2	MEP2 cherry2	RPL19A GFP CP2	CIT2-GFP pick2	AGP1-GFP pick2	s288c autofluor
CC1=NN(c2nc(C)cc(C)n2)C(=O)C1CCC(C)C (centres undefined)	–	–	–	–	–	–	·	·	·	·	·	·
O=C(NCc1ccco1)C(=O)NCC1OCCN1C(=O)c1ccc(Cl)cc1 (centres undefined)	–	–	–	–	–	–	–	–	–	–	–	·
CCCc1nnc(NC(=O)c2c(O)c3cccc4c3n(c2=O)CCC4)s1	–	–	–	–	–	–	–	–	50	–	–	–
O=C(Nc1ccc(Cl)cc1)ON=C1CCCC1	–	–	–	–	–	–	199	–	–	224	–	–
COc1cc(OC)c(-n2cc(-c3ccc(OC)c(OC)c3)[nH]c2=S)cc1Cl	–	–	–	–	–	–	·	·	·	·	·	·
Cc1ccccc1CN(c1ccc(C(=O)NCc2cccnc2)cc1)S(C)(=O)=O	–	–	–	–	–	–	·	·	·	·	·	·
COCCCOc1ccnc(CS(=O)c2nc3ccccc3[nH]2)c1C (centres undefined)	–	–	–	–	–	–	·	·	·	·	·	·
CCO[C@H]1OC(C(=O)Nc2ccccc2)=C[C@@H](c2ccc(Br)cc2)[C@@H]1CCCO	–	–	–	–	–	–	·	·	·	·	·	·
Cc1ccc(NC(=O)CCc2ccccc2)cc1S(=O)(=O)N1CCOCC1	–	–	–	–	–	151	–	–	–	–	–	–
COc1ccc(N(CC(=O)NC2CCCCCC2)S(=O)(=O)c2ccc(C)cc2)cc1OC	–	–	–	–	–	–	·	·	·	·	·	·
O=C(NCc1ccccc1F)c1ccc2c(c1)OCCO2	–	–	–	–	–	–	·	·	·	·	·	·
CC(=O)Nc1ccc(/C=C(\C#N)C(=O)NCc2ccccc2)cc1	–	–	–	–	–	–	·	·	·	·	·	·
Cc1ccc(OCC(=O)Nc2ccc(S(=O)(=O)Nc3cc(C)nc(C)n3)cc2)cc1	–	–	–	–	–	–	·	·	·	·	·	·
COc1ccc(-c2[nH]c3ccccc3c2SCCNC(=O)c2ccccc2)cc1	–	–	–	–	662	217	–	–	–	–	–	·
COc1ccc(C2=NOC(C(=O)NCc3cccnc3)C2)cc1 (centres undefined)	–	–	–	?	–	–	·	·	·	·	·	·
COc1ccc(NC2=C(Cl)C(=O)N(CCc3ccccc3)C2=O)c(OC)c1	–	–	–	–	–	–	·	·	·	·	·	–
O=C(COC(=O)c1nsc(Cl)c1Cl)NC1CCCC1	–	–	–	–	–	–	·	·	·	·	·	·
Cn1nc(CC(=O)Nc2ncc(Br)s2)c2ccccc2c1=O	–	–	–	–	–	–	–	–	–	–	–	·
COc1ccc(NC(=O)N2CCC(C(=O)c3ccc(F)cc3)CC2)cc1	–	–	–	–	–	400	–	–	–	–	–	·
CC(C)C(NC(=O)c1c(F)cccc1F)C(=O)N1CCN(S(=O)(=O)/C=C/c2ccccc2)CC1 (centres undefined)	–	–	–	–	–	–	·	·	·	·	·	·
CCc1nnc(NS(=O)(=O)c2ccc(N/C=C/C(=O)c3ccc(C)cc3)cc2)s1	–	–	–	–	–	–	·	·	·	·	·	·
COc1ccc(CCNC2=C(Cl)C(=O)N(CCc3ccc(OC)c(OC)c3)C2=O)cc1OC	–	–	–	–	–	–	·	·	·	·	·	–
COC(=O)CCC(=O)OC1(C)C(=O)C2=COC(c3ccc(OC)cc3)=CC2=C(Br)C1=O (centres undefined)	–	–	39	–	–	–	151	–	–	–	–	–
Cc1ccc(CN2C(=O)[C@H]3Cc4c([nH]c5ccccc45)C(C)(C)N3C2=O)cc1	–	–	–	–	–	155.7	–	–	–	–	–	·
Cc1cc(C)c2c(C)[nH]nc2n1	–	–	–	–	–	–	·	·	·	·	·	·
COc1ccc(N/N=C(\C#N)C(N)=O)cc1	–	–	–	–	–	165	·	·	·	·	·	–
O=C(CC1C(=O)NCCN1Cc1ccc(-c2ccccc2)cc1)NCc1ccccc1 (centres undefined)	–	–	–	–	–	–	·	·	·	·	·	·
O=C1CC(Cc2ccccc2)C(=O)N1Cc1ccco1 (centres undefined)	–	–	–	–	–	–	·	·	·	·	·	·

Assay outcomes deposited in PubChem by NMMLSC.
